Compound activity (PubChem BioAssay)
PGK inhibitor – blocks T. brucei phosphoglycerate kinase; P07378; PGK/GAPDH coupled, Kinase-Glo luminescence, 60 min; Potency, µM (top dose mostly 57.5 µM), for inactives: at the highest dose activity change, negative = inhibition, hits mostly inhibitors; hit rate 0.043% among 380,000; AID 602233; note: nearly all actives have a fitted effect of over 60% in size
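Recombinant glycosomal PGK reaction used 1,3-bisphosphoglycerate generated in-well by GAPDH (100nM final) in 100mM TEA pH 7.6, 5mM MgCl2, 0.01% Tween-20. After 60 minutes at room temperature, ATP was read by Kinase-Glo Plus luminescence end-point.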
TDP1 block – inhibitors of human tyrosyl-DNA phosphodiesterase TDP1. Q9NUW8. recombinant TDP1, AlphaScreen DNA substrate cleavage. Potency, µM (top dose mostly 130 µM), for the others: at the highest dose activity change, negative = inhibition, actives largely listed as inhibitors. hit rate 0.28% among 350,000. AID 485290; note: nearly all actives have a fitted effect of over 40% in size
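Recombinant E. coli-expressed Tdp1 (1 nM) preincubated with compound 15 min at RT, then 5'-biotin/3'-phosphotyrosine-FITC DNA substrate (15 nM) added for 5 min. AlphaScreen beads (10 ug/ml) added, 10 min RT; tyrosine-FITC cleavage read as signal loss.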
GLS inhibitor – blocks human kidney-isoform glutaminase activity; O94925; GLS enzymatic activity, qHTS titration; Potency, µM (doses to about 45.5 µM), for the others: at the highest dose activity change, negative = inhibition, actives largely listed as inhibitors; hit rate 0.21% among 410,000
Target sequence (O94925 whole entry, looked up, canonical isoform): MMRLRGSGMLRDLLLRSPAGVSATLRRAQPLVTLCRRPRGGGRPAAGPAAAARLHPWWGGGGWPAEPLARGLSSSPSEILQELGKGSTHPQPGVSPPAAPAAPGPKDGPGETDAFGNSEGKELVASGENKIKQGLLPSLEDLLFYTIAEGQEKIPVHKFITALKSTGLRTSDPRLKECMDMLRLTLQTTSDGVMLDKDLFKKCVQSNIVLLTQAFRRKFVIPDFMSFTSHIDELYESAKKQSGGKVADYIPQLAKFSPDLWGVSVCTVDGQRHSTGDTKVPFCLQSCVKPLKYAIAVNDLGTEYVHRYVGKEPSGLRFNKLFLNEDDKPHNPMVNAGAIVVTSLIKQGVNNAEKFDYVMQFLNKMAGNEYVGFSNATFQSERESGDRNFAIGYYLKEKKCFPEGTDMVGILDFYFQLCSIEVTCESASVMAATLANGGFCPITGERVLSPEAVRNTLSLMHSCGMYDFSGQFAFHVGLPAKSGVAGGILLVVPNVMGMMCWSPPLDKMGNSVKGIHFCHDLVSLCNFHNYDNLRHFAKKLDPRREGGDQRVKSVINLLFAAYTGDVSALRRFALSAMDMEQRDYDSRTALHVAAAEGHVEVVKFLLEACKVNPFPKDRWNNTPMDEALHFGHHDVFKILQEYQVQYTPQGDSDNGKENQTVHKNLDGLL
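Glutamate formation by hKGA was monitored fluorometrically using coupled glutamate oxidase, HRP and Amplex Red. Substrate was added as 1 mM L-glutamine solution; incubation was 30 min at RT after an initial read.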
APEX1 inh – inhibitors of human APE1 endonuclease | hit rate 0.35% among 350,000 | Potency, µM (doses to about 65.8 µM), without a hit: at the top dose activity change, negative = inhibition, hits mostly inhibitors | recombinant APE1, TAMRA/BHQ-2 abasic DNA cleavage fluorescence | P27695;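 note: plate controls were vehicle for no effect and reference inhibitor for full effect; nearly all actives have a fitted effect of over 55% in size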
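Compound pre-exposure to 0.75 nM APE1, 15 min at ambient temperature. Reaction initiated with 50 nM TAMRA/BHQ-2 THF substrate, read immediately in kinetic mode, 525 nm excitation, 598 nm emission.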
RECQ1 helicase – inhibitors of human RECQ1 DNA helicase | P46063 | RECQ1 DNA unwinding, red fluorescence kinetic read | Potency, µM (series often up to 57.3 µM), for the others: top-dose activity, negative = inhibition, most hits filed as inhibitors | hit rate 0.54% among 240,000 | AID 2549;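 note: plate controls were vehicle for no effect and no enzyme for full effect; nearly all actives have a fitted effect of over 30% in size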
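RECQ1T1 50 nM; forked duplex (20 bp + 30-nt ss tails) 200 nM, ATP 2 mM final; pH 8.0, 2 mM MgCl2, 2.5 ug/ml poly(dI-dC); 15 min compound preincubation; discontinuous kinetic read over 2 h at RT.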
BLM inh – Bloom syndrome helicase (human) inhibition | P54132 | recombinant BLM DNA unwinding, fluorescence dequenching | Potency, µM (doses to about 56.1 µM), for the others: at the top dose activity change, negative = inhibition, actives largely listed as inhibitors | hit rate 0.2% among 350,000;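 note: plate controls were vehicle for no effect and no enzyme for full effect; nearly all actives have a fitted effect of over 35% in size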
Active calls of the source: *; i = inactive; ? = inconclusive; nt = no result given; [ ] = remark or other dose. The list is not random: actives were taken first. Their share in the collection is about 0.85%. Calls come from the whole dose curve; as a rule, active = well fitted curve in the direction sought with a large enough effect; inconclusive = small, poorly fitted or top-dose-only effect, or another doubt; inactive = no such curve, though single readings can be large; an effect the other way counts as inactive or inconclusive. Unless noted, % is set by controls: 0 for no effect and ±100 for the full control effect; potency is the fitted concentration of half-maximal effect.

SMILES | PGK inhibitor | TDP1 block | GLS inhibitor | APEX1 inh | RECQ1 helicase | BLM inh
N#Cc1cccc(-c2noc(-c3ccccc3F)n2)c1 | nt | nt | nt | 3% | nt | nt
COc1cc(-c2cc(=O)c3c(O)c(OC)c(OC)c(O)c3o2)ccc1O | -15% | 0% | 2.8µM* | ? | 13µM* | -9%
Cc1ccc(NS(=O)(=O)c2ccc3c(c2)CCO3)cc1C | nt | 1% | nt | nt | nt | nt
CC(C)C(C(=O)O)N1C(=O)/C(=C/c2ccc(Br)cc2)SC1=S (configuration not stated) | nt | 7% | nt | -4% | -16% | -20%
Oc1ccc(Nc2nc(-c3cccnc3)cs2)cc1 | -5% | nt | 5µM* | -15% | nt | 0%
N#Cc1ccc(CSc2nnc(NC(=O)c3ccc4ncsc4c3)s2)cc1 | ? | nt | 4µM* | 18% | -19% | -14%
O=c1cnc2ccccc2n1Cc1ccccc1C(F)(F)F | -13% | 50µM* | -11% | -40% | nt | -2%
CNc1c(NC(=O)C2CCC(C)CC2)c(=O)oc2ccccc12 (configuration not stated) | -3% | 79µM* | 6% | -10% | nt | -5%
O=C(O)/C=C\c1ccc(O)c(O)c1 | nt | -5%[56.1 µM] | nt | -7%[21 µM] | 2%[25.9 µM] | 0%[21.4 µM]
COc1ccc(C(=O)N/N=C/c2ccccc2C(=O)O)cc1OC | -4% | 2% | -1% | 1% | -3% | -3%
Cc1ccc(S(=O)(=O)/N=C2\C=C(Nc3cccc(C(=O)O)c3)C(=O)c3ccccc32)cc1 | -22% | 11% | -3% | -13% | nt | 20µM*
CC(=O)O[C@H]1CC[C@@]2(C)C(=CCC3C2CC[C@]2(C)C(c4cccnc4)=CCC32)C1 (some centres not stated) | nt | nt | -1% | nt | nt | nt
CN1CCc2sc(NC(=O)Cc3ccccc3)c(C(=O)Nc3ccc(Cl)cc3)c2C1 | nt | -6% | nt | nt | nt | nt
[O-][n+]1c2c(nn1-c1ccccc1)/C(=N/O)CCC2 | -1% | 0% | 10% | 2% | i | -1%
COc1ccc(NS(=O)(=O)c2ccc(NN=Cc3ccc(C(=O)O)cc3)c([N+](=O)[O-])c2)cc1 | nt | 45µM* | nt | ? | nt | nt
C=C(C)CC1N(c2cccc(OC)c2)C(=O)C2C(C(=O)O)C3C=CC21O3 (configuration not stated) | -2% | 3% | 4% | -2% | -8% | 0%
NS(=O)(=O)c1ccc(N/N=C/c2ccc(O)cc2O)c([N+](=O)[O-])c1 | -4% | 4% | -12% | 7% | -27% | -24%
COc1ccc(-c2cc(C#N)nc(Cl)n2)cc1 | 2% | nt | -4% | -1% | -7% | 1%
Cc1onc(-c2c(Cl)cccc2Cl)c1C(=O)NC1C(=O)N2C1SC(C)(C)C2C(=O)O (configuration not stated) | -11% | 11%[56.1 µM] | 13µM* | ? | 0% | -13%
CCCCC/C=C/C/C=C/CCCCCCCC(=O)NC(C)c1ccccc1 (configuration not stated) | nt | nt | 2% | nt | nt | nt
S=c1[nH]nc(-c2cc(-c3ccccc3)n[nH]2)n1/N=C/C=C/c1ccco1 | -7% | 1% | 4µM* | ? | ? | -24%
CC1(C)CC[C@]2(C(=O)n3ccnc3)CC[C@]3(C)[C@H](C(=O)C=C4[C@@]5(C)C=C(C#N)C(=O)C(C)(C)[C@@H]5CC[C@]43C)[C@@H]2C1 | -3% | nt | 10µM* | nt | nt | nt
Cc1ccccc1Cn1c(=O)c2c(nc3n2CCN3Cc2ccco2)n(C)c1=O | i | nt | 7.9µM* | nt | nt | nt
NC(=S)NS(=O)(=O)c1ccc(N)cc1 | nt | nt | 12% | nt | nt | 2%
COc1cc(/C=C2/SC(=S)N(CC3CCCO3)C2=O)ccc1O (configuration not stated) | -10% | 7% | -16% | ? | 32µM* | -19%
SMILES | PGK inhibitor | TDP1 block | GLS inhibitor | APEX1 inh | RECQ1 helicase | BLM inh
CCOC(=O)C1Nc2ccc(C(=O)O)cc2C2C=CCC12 (configuration not stated) | ? | nt | 3.2µM* | -9% | nt | 9%
NC(=O)C1CCN(c2nc(-c3ccc(C(F)(F)F)cc3)cs2)CC1 | nt | nt | nt | 7% | nt | nt
COc1cc(F)c(S(=O)(=O)N2CCCN(S(=O)(=O)c3ccc4c(c3)OCCO4)CC2)c(F)c1 | nt | 0% | nt | nt | nt | nt
O=C(CSc1nc2c(cnn2-c2ccc(F)cc2)c(=O)[nH]1)Nc1ccc(Br)cc1 | 0% | -6% | 7.9µM* | nt | nt | -11%
O=C(O)c1ccc(Cl)c(S(=O)(=O)N2CCCC2)c1 | -7% | 50µM* | -11% | 28µM* | -4% | 3%
O=C(CO)NCCCOc1cccc(CN2CCCCC2)c1 | nt | nt | -2% | nt | nt | nt
Cc1c(P(=S)(c2ccccc2)c2ccccc2)c2ccccc2n1C(=O)NCc1ccc(F)cc1 | nt | 0% | nt | nt | nt | nt
CC1(C)c2ccccc2N2CC(=O)N(CC(N)=O)C21C (configuration not stated) | nt | 7% | 7% | ? | 32µM* | -13%
CCOC(=O)c1ccc2c(c1)C1C=CCC1C(C(=O)O)N2 (configuration not stated) | nt | 0% | nt | ? | 8.9µM* | 28µM*
Cc1ccc(CSc2nnc(-c3cccc4ccccc34)o2)cc1 | 1% | 45µM* | 0% | 8% | nt | nt
COc1ccc(/C=N/N2C(C)CCCC2C)cc1O (configuration not stated) | 4% | nt | 11µM* | 3% | nt | 0%
Cc1ccc2c(c1)c(C)cc[n+]2Cc1ccccc1 | i | 5% | 2% | 6% | -7% | 6%
COc1cccc(/C=N\NC(=O)c2ccc(Cn3cc(Br)c([N+](=O)[O-])n3)o2)c1O | -8% | 0% | -1% | 4% | 6% | 32µM*
CN(C)c1nc(-c2ccccc2)c2cnn(Cc3ccccc3)c2n1 | -1%[11.5 µM] | 16µM* | -1% | 8% | -7% | -7%
C=CC[N+]1([C@H]2C[C@H]3[C@@H]4CC[C@H]5C[C@H](O)[C@@H](N6CCOCC6)C[C@]5(C)[C@H]4CC[C@]3(C)[C@H]2OC(C)=O)CCCC1 | nt | nt | 22% | nt | nt | 49%
Cc1ccc(C(=O)NNc2ncnc3c2cnn3C)cc1 | -1% | 1% | 5µM* | ? | 10% | -2%
COc1ccc(-c2nc3ccccc3c(=O)n2Cc2ccc(CNC(=O)CO)cc2)cc1COc1ccc(NC(C)=O)cc1 | nt | 79µM* | nt | nt | nt | nt
